tim10-1 inh: growth inhibitors of tim10-1 mutant yeast, primary screen, luminescence, uHTS | S. cerevisiae tim10-1 ts strain growth, BacTiter-Glo, 24 h | inhibition, % at 20 µM | 330,000 tested, 2.2% active | AID 463190, 2010;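 active means inhibition of at least 40%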;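 further: mutant grown at 25 °C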
PfHsp90 set2: growth inhibition of PfHsp90-expressing yeast, primary screen, antimalarial PfHsp90 inhibitor project, S. cerevisiae, BacTiter-Glo luminescence, single point, set 2 | inhibition, % at 9.4 µM | 310,000 tested, 0.32% active | BacTiter-Glo ATP, 48 h; yeast lacking PDR1 and PDR3 efflux regulators;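 active means every replicate shows inhibition above about 80%, whatever the replicate mean, limit read from the data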
SKKanGAS inh: S. pyogenes SKKanGAS growth inhibitors in kanamycin, primary screen, streptokinase expression inhibitor project, SKKanGAS strain, BacTiter-Glo luminescence; 6 h; inhibition, % at 7.5 µM; 300,000 tested, 1.3% active; AID 1662, 2009;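 active means mean replicate score, as percent of positive control median, at least 50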;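 further: strain carries kanamycin resistance gene driven by streptokinase promoter and grows in 40 µg/ml kanamycin; loss of luminescence reflects streptokinase promoter inhibition or plain growth inhibition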
TIM10 inh: growth inhibitors of isogenic TIM10 control yeast, primary screen, counter-screen for tim10-1 yeast inhibitor project, luminescence, uHTS; S. cerevisiae TIM10 strain growth, BacTiter-Glo luminescence, 24 h; inhibition, % at 10 µM; 330,000 tested, 1.4% active;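 active means inhibition of 40% or more at the single tested concentration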;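 further: wild-type TIM10 isogenic control strain grown at permissive 25 °C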
tim23-1 inh: growth inhibitors of tim23-1 mutant yeast, primary screen, luminescence, uHTS. S. cerevisiae tim23-1 growth, BacTiter-Glo luminescence, 24 h. inhibition, % at 20 µM. 330,000 tested, 1.3% active. AID 463212, 2010;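 active means growth inhibition of the mutant yeast at or above 50%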;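 further: temperature-sensitive mutant grown at 25 °C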
NALP1 yeast inh: NALP1 inflammasome inhibitors in reconstituted yeast, colorimetric, S. cerevisiae, triplicate retest; S. cerevisiae NALP1/ASC/caspase-1 growth, X-gal OD620, 72 h; inhibition, % at 10 µM; 280,000 tested, 0.61% active; in the data active means inhibition mostly above about 24%, no sharp cut-off; inactive means mostly below about 32%
tim10-1 conf: growth inhibitors of tim10-1 mutant yeast, confirmation, single concentration, luminescence, S. cerevisiae; shares compounds with tim10-1 inh; S. cerevisiae tim10-1 ts strain growth, BacTiter-Glo, 24 h; inhibition, % at 20 µM; 7,400 tested, 56% active; AID 463213, 2010;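 active means inhibition of yeast growth at or above a set limit in either of two repeat tests at 20 µM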;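 further: tim10-1 mutant grown at permissive 25 °C to find synthetic lethal compounds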
Large screens that a line does not name were inactive (follow-up assays come after a bar, where shown). This is a sample that favours compounds with a hit; in the whole collection about 4.8% have one here.

O=C(NC(NNc1ccc([N+](=O)[O-])cc1)(C(F)(F)F)C(F)(F)F)c1ccccc1Cl	tim10-1 inh 47.5 (no result: PfHsp90 set2) | tim10-1 conf inactive
COc1ccc(N2CCN(C(=O)CSc3nnc4n3C(C)(C)Cc3ccccc3-4)CC2)cc1	tim10-1 inh 46 | tim10-1 conf inactive
COc1ccccc1C(=O)N/N=C(\C)c1ccc(NC(=O)C2CC2)cc1	none
COc1cccc(C(=O)CSc2nccn2C)c1	none
CC(=O)N1CCN(c2cc3c(cc2F)c(=O)c(C(=O)O)cn3C2CC2)CC1	SKKanGAS inh inconclusive
CC(=O)c1c(C)[nH]c(C(=O)Nc2nc(-c3ccc(-c4ccccc4)cc3)cs2)c1C	tim10-1 inh 45, SKKanGAS inh 52 | tim10-1 conf inactive
COc1ccccc1OC(=O)Cc1cccc2ccccc12	none
CCc1nccn1-c1cc(C(C)(C)C)nc2c(-c3ccc(Cl)cc3)cnn12	none
CCC(=O)NCCc1nc2cc(NC(=O)c3ccc(F)cc3)ccc2n1C	none
Cc1cc(=O)oc2cc(OCC(=O)NC3CCN(Cc4ccccc4)CC3)c(Cl)cc12	none
CN1CCN(/N=C/c2ccc(N(C)c3ccccc3)cc2)CC1	none
COc1ccc(N=Nc2cc(C)c(O)c(CN3CCCCC3)c2)cc1	none
CN1CCN(S(=O)(=O)c2cccc(C(=O)Oc3cccc(Br)c3)c2)CC1	tim10-1 inh 41 (no result: NALP1 yeast inh) | tim10-1 conf inactive
N#Cc1c(NC(=S)NC(=O)c2ccccc2)sc2c1CCCC2	none
CN(C)c1ccc(C(C[N+](=O)[O-])c2c(N)n(C)c(=O)n(C)c2=O)c(F)c1C#N (stereo not given)	none
O=C(Nc1nnc(C2=COCCO2)o1)c1ccc([N+](=O)[O-])cc1	tim10-1 inh 46 | tim10-1 conf 35
COc1cccc(NC(=O)CN(C)CC(=O)Nc2ccccc2-c2ccccc2)c1	none
CCCN(CCC)S(=O)(=O)c1ccc(NC(=O)COc2ccccc2)cc1	tim10-1 inh 52 | tim10-1 conf 38
Cc1ccc(CSCCNC(=O)CSCc2ccc([N+](=O)[O-])cc2)cc1	tim10-1 inh 41.6, NALP1 yeast inh 48.2 (no result: PfHsp90 set2) | tim10-1 conf inactive
CCOC(=O)c1c(C)[nH]c(C)c1C(=O)COC(=O)c1cc2ccccc2cc1OC	none
COCCSc1ccccc1C(=O)NCc1ccc(S(N)(=O)=O)cc1	none
Cc1cc(C)c2[nH]c(O)c(N=NC3=NC(=O)CS3)c2c1	none (no result: NALP1 yeast inh)
Cc1ccc(C)c(Cn2nnc3c(=O)[nH]c(C4CCN(S(=O)(=O)c5ccc(S(=O)(=O)NC6CC6)cc5)CC4)nc32)c1	none
O=C(NC(=S)N1CCCCCC1)c1ccc(Cl)cc1Cl	tim10-1 inh 47.8 | tim10-1 conf 30.5
Cc1c(OCC(=O)NCCCN2CCOCC2)ccc2c3c(c(=O)oc12)CCCC3	tim10-1 inh 46 | tim10-1 conf inactive
C=CCn1c(O)c(C2=c3ccccc3=NC2=O)sc1=Nc1ccc(O)cc1	tim10-1 inh 63.0 | tim10-1 conf inactive
CCN(CC)CCOc1cc2c(nn1)Oc1ccccc1N2C	none
Fc1cccc(Cl)c1CSc1ccc2nnc(-c3ccccn3)n2n1	tim10-1 inh 40 | tim10-1 conf 31
Cc1ccc(SCC2(O)CCN(S(=O)(=O)c3ccc(Cl)cc3)CC2)cc1	tim10-1 inh 41.1 (no result: PfHsp90 set2) | tim10-1 conf inactive
O=C1c2ccccc2C(=O)N1CCc1nc2ccccc2c(=O)n1-c1ccccn1	tim10-1 inh 49 | tim10-1 conf inactive
COc1ccc(-c2nc3ccccn3c2NCc2ccc3c(c2)OCO3)cc1	tim10-1 inh 42.4 | tim10-1 conf inactive
CN1CCN(c2ccccc2NC(=O)c2ccc(-c3cccc(Cl)c3)o2)CC1	tim10-1 inh 60 | tim10-1 conf 47
COc1ccc(-c2nnc(SCc3cc(C)ccc3C)n2N)cc1	tim10-1 inh 42 | tim10-1 conf 39
COc1ccc(S(=O)(=O)n2nc(OC(=O)c3ccco3)cc2N)cc1	tim10-1 inh 41 | tim10-1 conf inactive
COc1cc2ccccc2cc1C(=O)N(CCN(C)C)c1nc2ccc(Br)cc2s1	tim10-1 inh 53.7 | tim10-1 conf inactive
CCn1c(C)c(C(C)=O)c(N2CCN(c3cccc(Cl)c3)CC2)nc1=S	tim10-1 inh 44.3 | tim10-1 conf inactive
Cc1cc(=O)oc2cc(NC(=O)c3cccc(S(C)(=O)=O)c3)ccc12	none
N#CC12CCCCC1CC1CCCCC1(C#N)N2CCO (stereo not given)	none
CC(=O)c1ccc(OC(=O)CCNC(=O)c2ccccc2)cc1	none (no result: SKKanGAS inh, NALP1 yeast inh)
Cc1ccccc1C(=O)Oc1cc(N)n(S(=O)(=O)c2ccccc2)n1	tim10-1 inh 48 | tim10-1 conf inactive
COc1cc(Cl)ccc1OCc1cc(C(=O)NC2CCc3ccccc32)no1 (stereo not given)	none
Cc1cccc(CSCCNC(=O)CSCc2ccc([N+](=O)[O-])cc2)c1	tim10-1 inh 45.9 | tim10-1 conf inactive
Cc1cccc(C2Nc3cccc4cccc(c34)N2)c1	tim10-1 inh 41 | tim10-1 conf inactive
CC(=O)Oc1ccc(C(=O)Nc2cc(C)ccc2NC(=O)COc2ccccc2)cc1	none
CCN(CC)C(=O)Oc1ccc2c(=O)c(-c3ccccc3)coc2c1	tim10-1 inh 54 | tim10-1 conf 41
CCCC/C=C/[C@H](c1ccccc1)[C@H](CO)Cc1cccnc1	none (no result: NALP1 yeast inh)
COc1cc(/C=C/C(=O)c2cccc([N+](=O)[O-])c2)cc(OC)c1OC	tim10-1 inh 53.5 | tim10-1 conf 41.2
O=C(Nc1ncc2c(n1)-c1ccccc1CC2)c1ccc(F)cc1	tim10-1 inh 40 | tim10-1 conf inactive
COc1cccc(/C=C2\N=C(C3CCCCC3)OC2=O)c1OC	tim10-1 inh 47.4 (no result: PfHsp90 set2) | tim10-1 conf 33.2
COc1cc(/C=N\NC(=O)CNC(=O)C2COc3ccccc3O2)ccc1O (stereo not given)	none
COc1ccc(OCC(=O)Nc2ccc(S(=O)(=O)N3CCOCC3)cc2)cc1	tim10-1 inh 48 | tim10-1 conf 32
COC(=O)c1ccc(N2C(=O)CC(N(C)CCc3ccc(OC)c(OC)c3)C2=O)cc1 (stereo not given)	tim10-1 inh 41 | tim10-1 conf 44
Cc1ccc(NC(=O)c2ccc(Cl)c(N3C(=O)C=CC3=O)c2)cc1	tim10-1 inh 67.7, PfHsp90 set2 124.3 | tim10-1 conf 78.8
CCOC(=O)C1(CCc2ccccc2)CCN(C(=O)CCc2cnccn2)CC1	none
CC(C)(C)C(=O)OCc1nc(-c2ccc(Cl)cc2)cs1	tim10-1 inh 44.7 | tim10-1 conf 42.0
